ELG1 repair inh: inhibitors of ELG1-dependent DNA repair in HEK293T cells; HEK293T ELG1-luciferase reporter, luminescence, 16 h; DNA damage induced by 5-fluorouridine; Potency, µM (titrated, usually from 46.1 µM), for the others: at the top dose activity change, negative = inhibition, most hits filed as inhibitors; actives 2.3% (n = 330,000); also: potency is read from the fitted curve at half-maximal effect; nearly all actives have a fitted effect of over 55% in size
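5-Fluorouridine DNA damage + compound/DMSO, 2,000 cells/well, 16 h, 37 °C/5% CO2. ONE-Glo, 30 min RT, luminescence. Readout = decrease in reporter signal.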
TSHR antagonist: antagonists of human thyroid stimulating hormone receptor. P16473. TSHR-expressing cells, TSH-stimulated cAMP HTRF, 2 h; stronger effect = lower value. actives 0.2% (n = 330,000). activity change, negative = inhibition, % at 11.5 µM;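 active = activity change below a set negative limit, meaning inhibition stronger than a set level, cut at about -70% in these data; inconclusive = activity change between two set negative limits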
Target sequence (P16473 whole entry, looked up): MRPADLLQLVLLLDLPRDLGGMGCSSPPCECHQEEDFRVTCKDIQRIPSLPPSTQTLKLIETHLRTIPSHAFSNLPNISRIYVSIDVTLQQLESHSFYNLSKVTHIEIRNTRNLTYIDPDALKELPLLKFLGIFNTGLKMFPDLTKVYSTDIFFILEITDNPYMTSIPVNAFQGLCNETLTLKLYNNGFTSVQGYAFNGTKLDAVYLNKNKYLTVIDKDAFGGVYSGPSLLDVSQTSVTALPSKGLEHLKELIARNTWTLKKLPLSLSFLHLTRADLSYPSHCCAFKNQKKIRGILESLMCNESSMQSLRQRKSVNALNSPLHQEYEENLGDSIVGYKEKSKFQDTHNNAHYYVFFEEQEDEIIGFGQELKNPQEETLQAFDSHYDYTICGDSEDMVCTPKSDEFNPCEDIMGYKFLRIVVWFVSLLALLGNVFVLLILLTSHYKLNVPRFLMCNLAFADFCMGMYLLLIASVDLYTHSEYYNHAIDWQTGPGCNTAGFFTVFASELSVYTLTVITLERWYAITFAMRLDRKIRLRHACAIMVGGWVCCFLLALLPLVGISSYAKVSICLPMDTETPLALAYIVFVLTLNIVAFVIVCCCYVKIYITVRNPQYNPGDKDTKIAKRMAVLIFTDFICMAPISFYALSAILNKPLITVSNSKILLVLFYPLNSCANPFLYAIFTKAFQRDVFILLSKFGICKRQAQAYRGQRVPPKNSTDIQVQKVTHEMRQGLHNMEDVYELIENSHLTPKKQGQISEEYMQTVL
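Inhibition of cAMP made by TSHR-expressing cells under TSH stimulation (4nM final, EC80; 2 h, 37 deg C) is quantified with a one-step lysis HTRF kit, anti-cAMP cryptate versus cAMP-d2.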
Gal4-VP16 FLuc: inhibits Gal4-VP16 luciferase reporter, ROR gamma counter-screen. Drosophila S2 Gal4-VP16 UAS-luciferase, luminescence, 20 h. Potency, µM (doses to about 53.6 µM), for the others: top-dose activity, negative = inhibition, actives largely listed as inhibitors. actives 3.5% (n = 310,000);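 also: Gal4-VP16 expression switched on by copper sulfate through the metallothionein promoter; potency is read from the fitted curve at half-maximal effect; nearly all actives have a fitted effect of over 50% in size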
Coupling enz: coupling enzyme interference in Giardia aldolase counter-screen; coupling enzyme system counterscreen, AmpLite Red fluorescence; actives 0.67% (n = 290,000); AID 2472; activity change, negative = inhibition, % at 58.2 µM, hits read low; in the data active = activity change below about -30%
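Activity here indicates interference with the coupling reaction, not aldolase inhibition. Compounds at 57.5 uM final met coupling enzymes for 10 min at RT; substrate and AmpLite Red detection followed, with a 525/598 nm fluorescence read after 20 min.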
RORg inh: inhibitors of mouse ROR gamma transcriptional activity. AID 2551. Drosophila S2 Gal4-RORgamma UAS-luciferase reporter, 20 h. Potency, µM (top dose mostly 53.6 µM), inactives show at the highest dose activity change, negative = inhibition, usual class: inhibitors. actives 5.4% (n = 310,000); also: potency is read from the fitted curve at half-maximal effect; nearly all actives have a fitted effect of over 60% in size
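In this cell-based reporter format, copper sulfate (700 uM final) drives Gal4–ROR gamma fusion expression from a metallothionein promoter in Drosophila Schneider cells; compounds preincubated 1 hr, reporter read after 20 hr at ambient temperature.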
Active calls of the source: *; u = inconclusive; x = not tested or not shown; [ ] = another dose, or the depositor's remark. Shown are actives, neighbours in structure and some others; about 8% of the full set was active somewhere. Unless noted, calls follow the shape of the dose curve; as a rule, active = well fitted curve in the direction sought with a large enough effect; inconclusive = small, poorly fitted or top-dose-only effect, or another doubt; inactive = no such curve, though single readings can be large; an effect the other way counts as inactive or inconclusive. % is scaled to controls: 0 for no effect and ±100 for the full control effect.

SMILES	ELG1 repair inh	TSHR antagonist	Gal4-VP16 FLuc	Coupling enz	RORg inh
CC(C)c1ccc(NC(=S)NN(c2ccccc2)c2ccccc2)cc1	u	-2	5µM*	-6	3.2µM*
S=C(Nc1ccccc1Cl)NC1CCN(Cc2ccccc2)CC1	-13%	-2	6%	6	-25%
Cc1occc1C(=O)N/N=C/c1ccc(OCc2ccccc2)cc1	u	-3	-89%	2	u
CC(=O)N1CCN(CCS(=O)(=O)c2ccc(Br)cc2)CC1	22%	-4	x	x	x
O=S(=O)(Nc1ccc(-n2cnnn2)cc1)c1cccc(Cl)c1	14%	-5	x	x	x
C=CCN(C)NC(=O)Nc1ccccc1	8%	-1	0%	1	20%
COc1cc(/C=N/NC(=S)N/N=C/c2cc(OC)c(OC)c(OC)c2)cc(OC)c1OC	u	3	4µM*	4	u
CCc1nc(Nc2ccc3c(c2)OCO3)c2oc3ccccc3c2n1	u	-11	-4%	-5	-1%
Cc1ccc(SCc2cc(=O)[nH]c(Nc3nc(C)c4ccc(C)cc4n3)n2)cc1	12%	-3	-5%	3	-1%
C=CCn1c(NC(=O)c2ccccc2)nc2ccccc21	u	5	1µM*	0	0.56µM*
O=C(COCc1cc(-c2cccs2)on1)NC1CCCCC1	10%	-88*	-1%	1	10%
CCOC(=O)C(C)(C)N(Cc1ccc(Cl)cc1)S(=O)(=O)c1ccc(Cl)c([N+](=O)[O-])c1	18µM*	-16	u	1	14%
COc1ccc(-c2oc3ccccc3c(=O)c2O)cc1OC	x	x	u	2	6.3µM*
O=C(Nc1nc2ccccc2[nH]1)c1ccc(F)cc1	u	0	5.6µM*	-4	2.8µM*
COc1cccc(/C=N/NC(=S)NCCc2ccccc2)c1OC	-10%	24	u	0	11µM*
CC1(C)Cc2c(cnn2-c2ccccc2)-c2c1c1ccccc1n2CC(O)CCl (stereo not given)	26µM*	-11	u	-8	6%
CCOC(=O)c1c(C)nc2sc3c(c2c1-c1ccc(OC)cc1)NC(c1ccccc1)NC3=O (stereo not given)	16µM*	20	-10%	-5	u
O=C(CSc1ccc2ccccc2n1)N/N=C/c1ccc(O)cc1	-9%	2	u	-4	u
Cc1csc(NC(=O)CSc2nc(C)nc3c2c(=O)n(C)c(=O)n3C)n1	21µM*	-10	15%	6	27%
CCC1=NN(C(=O)CCc2ccc3c(c2)OCO3)C(O)(C(F)(F)F)C1 (stereo not given)	5%	-5	3%	-1	11µM*
CCOc1cc(/C=N/N=C(N)N)ccc1OCc1ccc(Cl)cc1	-11%	18	8.9µM*	-1	u
C=CCn1c(N2CCN(c3ccc(OC)cc3)CC2)nc2c1c(=O)n(C)c(=O)n2C	16µM*	-15	-10%[10 µM]	3	8%
O=C(NCc1cccnc1)C1CCN(c2ccc(S(=O)(=O)N3CCOCC3)cc2Cl)CC1	16µM*	-8	u	-1	u
Cc1ccc(S(=O)(=O)CCC(=O)Nc2nnc(-c3ccco3)o2)cc1	-8%	-5	x	x	x
O=C1OCCC1Sc1nc2ccccc2c(=O)n1-c1ccc(F)cc1 (stereo not given)	14%	14	-1%	0	u
SMILES	ELG1 repair inh	TSHR antagonist	Gal4-VP16 FLuc	Coupling enz	RORg inh
CC(/C=N/NC(=O)c1ccccc1F)=C\c1ccccc1	u	-15	-11%	-1	-29%
CCCCCC(=O)NC(=S)Nc1ccc(NC(=O)c2ccco2)cc1	-20%	-1	u	4	10µM*
Cn1c(=O)c(C(=O)NNC(=O)c2ccccc2F)c(O)c2ccccc21	-13%	2	u	3	18µM*
Cc1cccc(C)c1NC(=O)[C@H](C)N	x	x	3%[17 µM]	0	8%[2.98 µM]
COc1ccc(-c2n[nH]c(=S)n2-c2ccc(Br)cc2)cc1OC	-10%	-12	u	13	20µM*
CCc1ncnc2cc(OC)c(OC)cc12	x	x	-1%	x	1%
COC(=O)c1ccccc1NC(=O)CN1CCC(NC(=O)c2ccc(C)cc2)CC1	16µM*	4	-12%	1	-16%
O=C(NNC(=S)NC(=O)c1ccccc1Cl)c1cccc([N+](=O)[O-])c1	-19%	-9	u	-2	u
COc1ccc(NS(=O)(=O)c2cn(C)cn2)cc1OC	22%	9	-19%	6	17%
O=C(Nc1cc(S(=O)(=O)N2CCCCC2)ccc1Cl)c1ccccc1NS(=O)(=O)c1ccc(F)cc1	4.1µM*	-43	5.6µM*	6	u
COc1ccc(OCc2nc3c4cc(OC)c(OC)cc4nc(=S)n3[nH]2)cc1	0%	-1	0.71µM*	-4	0.4µM*
COc1ccc2c(c1)c1nc3ccccc3nc1n2Cc1ccc(OC)c(OC)c1	u	16	u	0	u
COc1ccc(-c2cc(=O)c3ccc(F)cc3[nH]2)cc1	x	x	-3%[96.6 µM]	-3	7%[96.6 µM]
Cc1ccc(-c2csc(N3CCC[C@@H]3C(=O)NCCn3c(-c4ccncc4)nc4ccccc43)n2)cc1	15µM*	-9	u	-1	-34%
NC(=O)N/N=C/c1ccc([N+](=O)[O-])o1	-17%	-6	u	7	-22%[10 µM]
S=c1[nH]nc([C@@H]2C[C@H]2c2ccccc2)n1-c1ccccc1	4%	-5	4µM*	2	2.8µM*
Cc1ccccc1OCc1n(CC(=O)OC2CC(C)CCC2C(C)C)c2ccccc2[n+]1C (stereo not given)	12µM*	8	18µM*	-2	u
CCCCCCCc1c(C)nc(N2CCOCC2)[nH]c1=O	10%	-11	9%	-2	-8%
CCc1cc(C(=O)N(CC(C)C)c2c(N)n(Cc3ccccc3)c(=O)[nH]c2=O)sc1C	-3%	4	x	x	x
CCc1ccc(OCCCCN(C)Cc2ccccc2)cc1	-12%	15	-6%	1	4%[1.91 µM]
COc1ccccc1NC(=S)N/N=C/c1cccc(C)c1	u	1	1.3µM*	0	0.89µM*
CCSc1nnc(NC(=O)C2CCN(S(=O)(=O)c3c(C)c(C)cc(C)c3C)CC2)s1	-10%	4	-5%	4	21%
COc1ccc(NC(=O)CCC(=O)c2cc(C)sc2C)cc1	5%	x	x	x	x
CN1CCN(c2ncc3nc(-c4ccc(Cl)cc4)c(=O)n(Cc4ccc(F)cc4)c3n2)CC1	x	x	-7%	1	-20%
COc1cc(SC)ccc1C(=O)N(CC(=O)Nc1ccccc1Br)Cc1ccco1	-8%	2	x	x	x
Cn1ccnc1SCc1cn2cc(Br)ccc2n1	u	8	10µM*	0	11µM*
